KB-3-1 tox: qHTS assay for MDR1-selective chemotherapeutics: Primary screen using the parental adenocarcinoma cell KB-3-1; KB-3-1 viability, CellTiter-Glo ATP luminescence, 72 h; Potency, µM (doses to about 46.1 µM), hits mostly cytotoxic; 400,000 compounds, 1.4% hits; AID 1347075, 2019; note: % is set by controls: 0 for no effect and ±100 for the full control effect; nearly all actives have a fitted effect of over 60% in size
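Here the drug-naive KB-3-1 line serves as comparator for MDR sub-line selectivity; cells received compound titrations, 72 h at 37 °C, then CellTiter-Glo readout.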
SW480 rerep: A quantitative high throughput screen for small molecules that induce DNA re-replication in SW480 colon adenocarcinoma cells; SW480 DNA re-replication, Hoechst DNA content imaging, 48 h; Potency, µM (series often up to 46.1 µM), without a hit: top-dose re-replication activation, actives largely listed as activators; 340,000 compounds, 1.8% hits; AID 624297, 2012; note: % of control where 0% means no effect; nearly all actives have a fitted effect of over 55% in size
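Readout is total intensity of Hoechst-stained nuclei, excited at 405 nm and collected at 500-530 nm. Compound treatment lasted 48 hr at 37 C in 5% CO2 before staining.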
HT1080 IDH1KD tx: qHTS for induction of synthetic lethality in tumor cells producing 2HG: qHTS for the HT-1080-IDH1KD cell line; HT-1080 IDH1 knockdown viability, ATP luminescence, 48 h; Potency, µM (titrated, usually from 46.1 µM), for inactives: at the top dose activity, negative = toxicity, most hits filed as cytotoxic; 360,000 compounds, 2% hits; AID 686971, 2013;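 note: 0% = DMSO wells and -100% = cell-free medium wells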
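IDH1KD HT-1080 cells, 750/well, RPMI + 5% FBS; compound pinned after 2 h settling; 48 h, 37 °C; CellTiter-Glo luminescence; % activity normalised to DMSO and no-cell wells; curves fitted, classed by r2 and efficacy.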
HT1080NT lethal: qHTS for induction of synthetic lethality in tumor cells producing 2HG: qHTS for the HT-1080-NT fibrosarcoma cell line. HT-1080-NT fibrosarcoma viability, CellTiter-Glo ATP luminescence, 48 h. 360,000 compounds, 1.6% hits. Potency, µM (titrated, usually from 46.1 µM), for inactives: top-dose activity, negative = less viability, actives largely listed as cytotoxic;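 note: NT is the 2HG producing partner of a matched IDH1 knockdown line; 0% = DMSO-treated cells and -100% = media-only wells without cells; nearly all actives have a fitted effect of over 55% in size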
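Viability by CellTiter-Glo luminescence after 48 h compound exposure at 37C of HT-1080-NT cells (750/well, RPMI, 5% FBS). % activity scaled between DMSO wells and medium-only wells, then curve-fitted and categorized by curve class.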
KB-V1 MDR tox: qHTS assay for MDR1-selective chemotherapeutics: Primary screen using the drug-selected MDR subline cells KB-V1; KB-V1 MDR cells viability, CellTiter-Glo, 72 h; 400,000 compounds, 3.4% hits; Potency, µM (highest dose often 46.1 µM), usual class: cytotoxic; note: % is set by controls: 0 for no effect and ±100 for the full control effect; nearly all actives have a fitted effect of over 60% in size
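Luminescent ATP read-out (CellTiter-Glo, 10 min) measures survival of drug-selected KB-V1 MDR cells after 72 h, 37 degrees C compound exposure. Medium: phenol-red-free DMEM, 10% FBS. Values from fitted concentration-response curves.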
MCF10A rereplic: A quantitative high throughput screen for small molecules that induce DNA re-replication in MCF 10a normal breast cells. Potency, µM (highest dose often 46.1 µM), for the others: top-dose activity, positive = re-replication, actives largely listed as activators. MCF 10A DNA re-replication, Hoechst nuclear intensity, 48 h. 350,000 compounds, 2.9% hits; note: % of control where 0% means no effect; nearly all actives have a fitted effect of over 50% in size
* marks the source's active call; other numbers are inactive results; i = inactive; ? = inconclusive; . = not tested or not shown; [ ] = dose if it differs, or a comment. A selection: hits, their analogues and other compounds. The true share with any hit is near 8%. Calls come from the whole dose curve; as a rule, active = well fitted curve in the direction sought with a large enough effect; inconclusive = small, poorly fitted or top-dose-only effect, or another doubt; inactive = no such curve, though single readings can be large; an effect the other way counts as inactive or inconclusive. Potency is the fitted concentration of half-maximal effect.

SMILES | KB-3-1 tox | SW480 rerep | HT1080 IDH1KD tx | HT1080NT lethal | KB-V1 MDR tox | MCF10A rereplic
CNC(=O)c1sc(N2N=C3/C(=C\c4ccccc4)CCCC3C2c2ccccc2)nc1C (configuration not stated) | . | 8.2µM* | -2% | -7% | . | ?
C[C@H](O)[C@@H]1CN2CCc3c([nH]c4ccccc34)[C@@H]2C[C@@H]1N(C)C(=O)c1ccco1 | ? | . | ? | 26µM* | ? | .
C=CC(=O)Nc1cccc(Oc2cc(Cl)nc3[nH]ccc23)c1 | ? | ? | ? | ? | 18µM* | ?
NC1=C(Cl)C(=O)c2ccc(S(N)(=O)=O)cc2C1=O | ? | 0.73µM* | 6.5µM* | 8.2µM* | ? | 1.5µM*
Cc1onc(-c2ccccc2Cl)c1C(=O)NC1CCS(=O)(=O)C1 (configuration not stated) | i | -9% | -1% | 0% | i | 0%
Cc1ccc(C(=O)/C=C\NCc2ccccc2)cc1 | i | -10% | 4% | 7% | i | ?
CCOC(=O)Cc1cc(=O)[nH]c(/N=C(\N)Nc2ccc(C)c(C)c2)n1 | i | -2% | 0% | -6% | ? | 12%
O=C(NCc1ccccc1)c1nc(S(=O)(=O)Cc2ccccc2)ncc1Cl | i | -18% | ? | ? | i | ?
CCOc1ccc(NC(=O)C2CC(C)=C(C)CC2C(=O)O)cc1 (configuration not stated) | i | -13% | 1% | -3% | i | -1%
C=C(C)Cc1c(C)c(C#N)c2nc3ccccc3n2c1N1CCCCC1 | i | -6% | 0% | 6% | 3.7µM* | ?
Oc1ccccc1N=N/C(=N/Nc1ccccc1O)c1ccccc1 | i | -12%[9.22 µM] | 4% | 2% | i | 7%
CC(C)(C)C(=O)Nc1ccc2nc(SCC(=O)N3CCc4ccccc43)sc2c1 | ? | . | . | . | i | .
NC(=O)c1oc2ccccc2c1NC(=O)c1ccc(F)cc1 | i | 1% | -5% | 0% | i | -1%
COc1ccc(Nc2nc3ccccc3nc2-n2nc(C)cc2C)cc1 | i | ? | 6% | 8% | i | 16µM*
O=C(CSc1ccc(-c2nc3ccccc3[nH]2)cn1)Nc1ccc(S(=O)(=O)N2CCCC2)cc1 | i | -19% | -6% | -13% | ? | -51%
O=C(c1ccccc1SCc1ccc(F)cc1)N1CCOCC1 | i | 0% | 2% | 11% | i | -3%
CCCCC(=O)OCC(=O)C1(O)Cc2c(O)c3c(c(O)c2C(OC2CC(NC(=O)C(F)(F)F)C(O)C(C)O2)C1)C(=O)c1c(OC)cccc1C3=O (configuration not stated) | ? | 15% | 8.2µM* | 23µM* | i | -13%
COC(=O)c1c(C)[nH]c(C(=O)CN2C(=O)C3CC=CCC3C2=O)c1C (configuration not stated) | i | 2% | -6% | -3% | 21µM* | 14%
Cc1ccc(/C=C/C(=O)N2CC(C)CC(C)C2)o1 (configuration not stated) | i | 16µM* | ? | ? | i | 23µM*
Cc1ccc(-c2nnn3c2nc(NC(C)C)c2ccccc23)cc1 | i | ? | -9% | -8% | i | 16µM*
CCOC(=O)c1sc2ncn(CC(=O)Nc3cc(Cl)ccc3C)c(=O)c2c1C | i | . | . | . | i | .
COc1ccc(-c2nnc(SCc3cc(C)cc(C)c3)o2)cc1 | i | -2% | 14% | 22% | 21µM* | 27%
CCc1nc2ccc(C(=O)Nc3ccc4c(c3)OCC(=O)N4)cn2c1N(CC)Cc1cccc(Br)c1 | i | . | -11% | ? | i | .
O=C(O)c1ccccc1/C=N/Nc1ccc(S(=O)(=O)N2CCCC2)cc1[N+](=O)[O-] | ? | -8% | ? | 13µM* | ? | 10%

Source: PubChem
